For orientation: AC50 means the concentration at which the activity in the assay is half-maximal.

Structures are written as SMILES. “And” between values parts separate entries of the source, which are not always exact repeats. Identical values can stand only once. Where a structure was tested more than once in an assay, its records may differ in their call. The source made the active and inactive calls. Rule for the calls: active = hit-call score of the fitted dose curve at least 0.9, where 1 is the maximum; inactive = score below 0.9.

Drawing on PubChem BioAssay (EPA / NIEHS), this text covers outcome and AC50 for 24 molecules.

The target of experiment [1] is Transcription factor E2F1 (Homo sapiens) (UniProt Q01094). As to the kind of experiment: ATG_E2F_CIS: Attagene CIS-FACTORIAL HepG2 Assay for human E2F Transcription Factor 1 (AID 2282935). Particulars: HepG2 Attagene cis-reporter, E2F reporter RNA transcripts; actives raise or lower the signal. The method in brief:
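Total RNA from 24 h-treated, reporter-transfected HepG2 cells undergoes DNase I treatment, oligo(dT) reverse transcription, PCR and 6-FAM primer extension before capillary electrophoresis.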

Experiment [2] in a line: ATG_E_Box_CIS: Attagene CIS-FACTORIAL HepG2 Assay for human Enhancer Box (E-box) (AID 2282936). Particulars: HepG2 E-box cis-reporter transcription, actives raise or lower the signal. The method in brief: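 DMSO served as negative control and baseline for bidirectional fitting. Human hepatoma HepG2 cells, transiently transfected with cis-reporter constructs, were dosed 24 h; reporter mRNA read by RT-PCR and capillary electrophoresis.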

Experiment [3] can be described thus: ATG_M_61_CIS: Attagene CIS-FACTORIAL HepG2 Assay for M61 Transcription Factor (Internal Marker) (AID 2282937). The conditions noted are these: HepG2 Attagene CIS-FACTORIAL M61 internal marker reporter; actives raise or lower the signal. The method in brief: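 This endpoint serves as an internal background control within a multiplexed HepG2 cis-reporter panel. Cells are exposed for 24 h; reporter mRNA is amplified, fluorescently labelled and sized by capillary electrophoresis, with DMSO as negative control.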

The nature of experiment [4]: ATG_EGR_CIS: Attagene CIS-FACTORIAL HepG2 Assay for human Early Growth Response 1 (EGR1) (AID 2282938). Particulars: HepG2 Attagene CIS-FACTORIAL EGR reporter mRNA; actives raise or lower the signal. The method in brief: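 HepG2, transient MRTU transfection (cis promoters), 24 h compound. RNA → RT (oligo-dT) → PCR → 6-FAM labelling → HpaI cut → CE fluorescence. Bidirectional fit, DMSO baseline.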

Experiment [5] is described as follows: ATG_M_19_CIS: Attagene CIS-FACTORIAL HepG2 Assay for M19 Transcription Factor (Internal Marker) (AID 2282939). The conditions noted are these: HepG2 Attagene CIS-FACTORIAL M19 internal marker reporter; actives raise or lower the signal. The method in brief: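 Readout: fluorescent reporter-transcript fragments by capillary electrophoresis after RT-PCR. Human HepG2 liver cells carried transfected MRTU constructs reporting endogenous transcription-factor activity; exposure 24 h. Gain or loss of signal fitted relative to DMSO.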

Experiment [6] can be described thus: ATG_ERE_CIS: Attagene CIS-FACTORIAL HepG2 Assay for Estrogen Response Element (ERE) (AID 2282940). The conditions noted are these: HepG2 ERE cis-reporter, Attagene RNA transcript; actives raise or lower the signal. The method in brief: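 Readout: reporter mRNA induction by RT-PCR, FAM-labelled primer extension, HpaI digestion and capillary electrophoresis, 24 h after dosing transfected HepG2 cells. Endogenous transcription factors act on cis-element-regulated reporters. Gain or loss fitted against DMSO.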

Experiment [7] in a line: ATG_Ets_CIS: Attagene CIS-FACTORIAL HepG2 Assay for human Erythroblast Transformation Specific (ETS) (AID 2282941). Particulars: HepG2 ETS cis-reporter transcription, actives raise or lower the signal. The method in brief:
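HepG2 cells transfected with multiple cis-regulated reporter units measuring endogenous ETS-driven transcription, 24 h after dosing. Reporter mRNA quantified by RT-PCR with capillary electrophoresis; bidirectional fit relative to DMSO.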

Experiment [8] concerns the target Hepatocyte nuclear factor 3-beta (Homo sapiens) (UniProt Q9Y261). Nature of the experiment: ATG_FoxA2_CIS: Attagene CIS-FACTORIAL HepG2 Assay for human Forkhead box A2 (FOXA2) (AID 2282942). The conditions noted are these: HepG2 cis-reporter transcription factor activity, 24 h; actives raise or lower the signal. The method in brief: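 Cells: HepG2, transient multiplex reporter transfection. Exposure 24 h. Detection: reporter-specific RT-PCR, fluorescent labelling, restriction digest, capillary electrophoresis. Analysis: bidirectional curve fit, DMSO as negative control.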

The nature of experiment [9]: ATG_FoxO_CIS: Attagene CIS-FACTORIAL HepG2 Assay for human Forkhead box O (FoxO) (AID 2282943). Particulars: HepG2 Attagene cis-reporter, FoxO element, mRNA; actives raise or lower the signal. The method in brief: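 Human hepatoma HepG2 cells carry transiently introduced reporter transcription units controlled by cis promoter elements. Chemical treatment lasted 24 h, and mRNA signal was compared with DMSO.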

Experiment [10] in a line: ATG_GATA_CIS: Attagene CIS-FACTORIAL HepG2 Assay for human GATA Binding Protein (AID 2282944). Particulars: HepG2 GATA cis-element reporter, Attagene multiplex mRNA; actives raise or lower the signal. The method in brief:
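Read-out: fluorescent reporter mRNA fragments resolved by capillary electrophoresis after RT-PCR. Human liver HepG2 cells carried transiently transfected cis-regulated reporter constructs; chemicals incubated 24 h; gain or loss of signal fitted relative to DMSO.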

Sequence of Transcription factor E2F1 (Homo sapiens) (Q01094 whole entry, looked up): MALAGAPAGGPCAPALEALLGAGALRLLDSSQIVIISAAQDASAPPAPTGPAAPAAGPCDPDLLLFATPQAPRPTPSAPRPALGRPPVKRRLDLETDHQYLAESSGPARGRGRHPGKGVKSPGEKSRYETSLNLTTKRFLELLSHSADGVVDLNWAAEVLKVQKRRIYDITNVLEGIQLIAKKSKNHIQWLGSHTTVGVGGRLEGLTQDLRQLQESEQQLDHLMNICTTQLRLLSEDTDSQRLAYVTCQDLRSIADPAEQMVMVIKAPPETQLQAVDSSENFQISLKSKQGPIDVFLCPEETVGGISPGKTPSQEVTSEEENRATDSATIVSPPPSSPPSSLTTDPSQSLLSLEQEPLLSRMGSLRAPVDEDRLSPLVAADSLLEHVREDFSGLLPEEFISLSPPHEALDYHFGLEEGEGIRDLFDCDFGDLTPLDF
Sequence of Hepatocyte nuclear factor 3-beta (Homo sapiens) (Q9Y261 whole entry, looked up): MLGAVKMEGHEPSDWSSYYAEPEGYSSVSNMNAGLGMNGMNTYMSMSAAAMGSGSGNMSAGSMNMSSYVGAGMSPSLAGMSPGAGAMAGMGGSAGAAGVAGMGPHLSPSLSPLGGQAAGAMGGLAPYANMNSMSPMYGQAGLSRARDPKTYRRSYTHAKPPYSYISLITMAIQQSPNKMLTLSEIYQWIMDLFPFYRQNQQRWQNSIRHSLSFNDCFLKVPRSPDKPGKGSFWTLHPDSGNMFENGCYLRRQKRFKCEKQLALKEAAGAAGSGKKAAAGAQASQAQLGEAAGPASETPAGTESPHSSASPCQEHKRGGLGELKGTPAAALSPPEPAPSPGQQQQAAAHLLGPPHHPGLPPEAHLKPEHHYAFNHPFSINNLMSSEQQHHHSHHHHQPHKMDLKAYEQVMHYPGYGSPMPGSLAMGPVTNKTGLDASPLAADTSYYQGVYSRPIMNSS

Regarding `O=S1(=O)CC(Cl)(Cl)C(Cl)(Cl)C1`, the outcome in experiment [1], in experiment [3], in [5], in [6], in [7] and in experiment [8] was inactive. For the same molecule, the molecule was classed as inactive in [9] and in experiment [10]. Moreover, the values for the AC50 in [2] and in experiment [4] were 2.8 µM (active) and 6.17 µM (active), respectively.

With `CCCCCC1C(=O)CCC1CC(=O)OC` (stereo not given), the result in [1], in [2], in [3], in experiment [4], in experiment [5] and in experiment [6] was inactive. Also, the molecule was called inactive in experiment [7], in [8] and in experiment [9].

Consider `CC(=O)CC(=O)N(C)C`, for which the molecule was called inactive in experiment [1], in [2], in experiment [3], in [4], in experiment [5] and in experiment [6]. In addition, the call in experiment [7], in [8], in experiment [9] and in [10] was inactive.

For `CC(=O)N(C)C`, the outcome in experiment [1], in experiment [2], in experiment [3], in experiment [4], in [5] and in experiment [6] was inactive. The outcome in experiment [7] was inactive.

For the molecule `CCO[Si](CC)(OCC)OCC`, the result in experiment [1], in experiment [2], in experiment [3], in experiment [4], in experiment [5] and in experiment [6] was inactive. Besides, the molecule was called inactive in experiment [7] and in experiment [8].

On to `CC(C)=CC(=O)O`, for which the molecule was called inactive in experiment [1], in experiment [2], in experiment [3], in experiment [4], in experiment [5] and in experiment [7]. Further, the outcome in experiment [8], in [9] and in experiment [10] was inactive. For the same molecule, the half-maximal activity concentration (AC50) in [6] was 7.06 µM (active).

Regarding `CCOC(=O)COC(=O)c1ccccc1C(=O)OCC`, the molecule was called inactive in experiment [1], in experiment [2], in experiment [3], in [4], in experiment [5] and in [6]. The call in experiment [7] and in experiment [8] was inactive.

Regarding `CCCCCCCC(=O)N(C)C`, the call in experiment [1], in experiment [2], in experiment [3], in experiment [4], in [5] and in experiment [6] was inactive. Besides, the molecule was classed as inactive in [7], in [8], in [9] and in [10].

For `CCCCCCCCCCO[C@@H]1O[C@H](CO)[C@@H](O)[C@H](O)[C@H]1O`, the molecule was called inactive in [1], in experiment [2], in experiment [3], in [4], in experiment [5] and in experiment [6]. The molecule was called inactive in experiment [7], in experiment [8] and in [9].

For `CCCCCCCCCCCCCC(=O)OCC`, the result in [1], in [2], in [3], in [4], in experiment [5] and in [6] was inactive. Besides, the molecule was classed as inactive in [7], in [8], in [9] and in [10].

For `CC(O)CN` (stereo not given), the molecule was classed as inactive in experiment [1], in experiment [2], in [3], in experiment [4], in experiment [5] and in [6]. Moreover, the call in [7], in [8] and in experiment [9] was inactive.

For the molecule `CC1=CC[C@@H]2C[C@H]1C2(C)C`, the call in experiment [1], in [2], in experiment [3], in experiment [4], in [5] and in [6] was inactive. Moreover, the outcome in experiment [7], in experiment [8], in experiment [9] and in experiment [10] was inactive.

`CC(=O)c1cccnc1`: the molecule was called inactive in [1], in experiment [2], in experiment [3], in [4], in experiment [5] and in experiment [6]. Besides, the call in experiment [7], in experiment [8] and in [9] was inactive.

With `CC(=O)CCC(=O)O`, the molecule was classed as inactive in [1], in experiment [2], in experiment [3], in experiment [4], in experiment [5] and in experiment [6]. Further, the call in experiment [7], in experiment [8], in experiment [9] and in experiment [10] was inactive.

For `Nc1ccn([C@H]2CC[C@@H](CO)O2)c(=O)n1`, the molecule was called inactive in experiment [1], in experiment [2], in [3], in [4], in experiment [5] and in experiment [6]. Moreover, the molecule was called inactive in experiment [7], in [8], in experiment [9] and in [10].

Take `CCC(C)C1CCCCC1=O` (stereo not given): the outcome in experiment [1], in experiment [2], in experiment [3], in experiment [4], in experiment [5] and in experiment [6] was inactive. The outcome in experiment [7], in experiment [8], in [9] and in [10] was inactive.

Consider `CN(C)C`, for which the result in experiment [1], in experiment [2], in experiment [3], in experiment [4], in [5] and in experiment [6] was inactive. Moreover, the call in [7], in experiment [8], in experiment [9] and in [10] was inactive.

With `O=C(c1ccc(OCCN2CCCCC2)cc1)c1c(-c2ccc(O)cc2)sc2cc(O)ccc12`, the molecule was classed as inactive in experiment [1], in [2], in experiment [3], in experiment [4], in experiment [5] and in [9]. For the same molecule, the molecule was classed as inactive in experiment [10]. Also, the AC50 in [2] was 11.1 µM (active) and 7.95 µM (active); in [4], 11.1 µM (active) and 12.6 µM (active) and 7.51 µM (active); in [5], 11.3 µM (active) and 11.1 µM (active).

On to `CCCC(O)C(CC)CO` (stereo not given), for which the outcome in experiment [1], in [2], in experiment [3], in experiment [4], in experiment [5] and in experiment [6] was inactive. Besides, the molecule was classed as inactive in [7], in [8], in experiment [9] and in experiment [10].

As to `NC(=O)c1cccnc1`, the molecule was classed as inactive in [1], in experiment [2], in experiment [3], in experiment [4], in experiment [5] and in experiment [6]. Moreover, the molecule was classed as inactive in [7], in experiment [8], in [9] and in experiment [10].

Take `CC(=O)CC(C)(C)C1CCCCC1`: the molecule was classed as inactive in experiment [1], in experiment [2], in [3], in experiment [4], in experiment [5] and in experiment [6]. In addition, the molecule was called inactive in experiment [7], in experiment [8] and in [9].

Turning to `CC(=O)C1C(=O)C=C(C)OC1=O` (stereo not given), the result in experiment [1], in experiment [2], in experiment [3], in experiment [4], in [5] and in experiment [6] was inactive. The call in experiment [7], in experiment [8], in [9] and in experiment [10] was inactive.

For `CCOC(=O)CC1(C)OCC(C)O1` (stereo not given), the molecule was called inactive in [1], in experiment [2], in experiment [3], in experiment [4], in experiment [5] and in experiment [6]. In experiment [7], the result was inactive.

With `S=c1[nH][nH]c(=S)s1`, the molecule was classed as inactive in experiment [1], in experiment [2], in experiment [3], in [4], in [5] and in [6]. Moreover, the outcome in [7], in [8], in experiment [9] and in experiment [10] was inactive.
